# TWEAK Fn14 block: TWEAK-Fn14 signaling inhibition; TWEAK-stimulated Fn14 reporter cells, luciferase luminescence, 8 h; inhibition, % at 10 µM; 360,000 tested, 2% active; AID 1159606; in the data active = inhibition above about 50%
# HIF-2a block: inhibitors of HIF-2a. 786-0 RCC cells HIF-2a reporter, luciferase luminescence, overnight. 360,000 tested, 0.72% active. inhibition, % at 18.8 µM;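 active = inhibition of the luminescence signal of 40% or more relative to plate controls, in a single-dose primary screen at 18.75 µM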
# Peg3 prom inh: inhibitors of Peg3 promoter. HeLa PEG-Prom luciferase reporter, luminescence, overnight. inhibition, % at 20 µM. 360,000 tested, 1.7% active. AID 588405;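 active = inhibition of at least 50% at 20 µM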
# CF NFkB block: blocks PAF-induced NF-kB reporter in cystic fibrosis cells; KKLEB NF-kB-GFP reporter, GFP fluorescence overnight; inhibition, % at 5 µM; 360,000 tested, 0.86% active; AID 588850;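 active = at least 50% inhibition at 5 µM, scaled per plate between neutral and stimulator controls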;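 also: PAF is a Pseudomonas aeruginosa culture filtrate used as stimulus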
# KKLEB tox: CF airway cell cytotoxicity counter-screen; KKLEB CF airway cells viability, ATPlite luminescence, overnight; active compounds read low; cells stimulated with P. aeruginosa culture filtrate; activity change (cytotoxicity), % at 5 µM; 360,000 tested, 0.36% active;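 active = corrected activity change at or below -50% at 5 µM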
# TROY signal inh: inhibitors of TROY-dependent NF-kB signaling | Q293 LMP1-TROYcd NF-kB luciferase reporter, 4 h | inhibition, % at 10 µM | 360,000 tested, 0.98% active;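 active = compounds whose plate-normalised and pattern-corrected inhibition of the luciferase reporter signal at the single screening dose is 50% or more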
# A number is an active result; . = inactive; / = no result given. Most compounds without a hit are left out; they make up all but 4% or so of the library.
SMILES,TWEAK Fn14 block,HIF-2a block,Peg3 prom inh,CF NFkB block,KKLEB tox,TROY signal inh
Cc1ccccc1-[n+]1c(-c2ccccc2)cc(-c2ccccc2)cc1-c1ccccc1,89,.,.,.,.,63
CN1CCN(c2ccc(S(C)(=O)=O)cc2[N+](=O)[O-])CC1,.,.,.,.,.,.
Nc1c(C(=O)NCC2CCCO2)c2nc3ccccc3nc2n1Cc1ccco1 (stereo unspecified),.,.,.,.,.,.
COC1CC2C=C(C)C=CC=CC(=O)NC(c3ccccc3)CC=CCCC(O)CC(=O)C2=C1O (stereo unspecified),60.3,77.2,98.1,91.3,-85.2,.
CC(C)OP(=O)(Oc1ccc(C(O)C(Cl)(Cl)Cl)cc1)OC(C)C (stereo unspecified),.,.,.,.,.,.
O=C1NC(=O)C(=Cc2cn(CCOc3ccc4c(c3)OCO4)c3ccccc23)C(=O)N1,.,.,63.7,.,.,.
O=C1NC(=O)C(=Cc2c(Cl)cccc2Cl)C(=O)N1,.,.,.,59,.,.
c1cncc(C2Nc3cccc4cccc(c34)N2)c1,.,.,.,.,.,.
O=C1NCN(c2ccccc2)C12CCN(C(CCc1ccccc1)c1nnnn1Cc1ccccc1)CC2 (stereo unspecified),.,.,59,.,.,.
COc1ccc(Cn2c(N)c(C(=O)NCc3ccco3)c3nc4ccccc4nc32)cc1OC,.,.,.,.,.,66.6
CCCCCCC(C)(C)c1ccc([C@@H]2C[C@H](O)CC[C@H]2CCCO)c(O)c1,.,.,83.5,.,.,.
CC=CC(C)=CC(C)C(=O)CC(O)CC1CC(=O)NC(=O)C1 (stereo unspecified),.,.,.,.,.,.
CCn1c(O)c(C=Nc2ccc(S(N)(=O)=O)cc2)c(=O)[nH]c1=S,.,.,.,.,.,52.5
C[C@]12CCC(=O)C=C1CC[C@@H]1C2[C@H](O)C[C@]2(C)C(=O)CCC12 (stereo partly specified),.,.,.,.,.,.
COc1ccc(C(CNC(=O)Cc2ccc(Cl)c(Cl)c2)N2CCCCC2)cc1 (stereo unspecified),.,.,.,.,.,.
CN1CCN(CCOC2c3ccccc3CSc3ccc(Cl)cc32)CC1 (stereo unspecified),.,.,.,.,.,.
COCCOC(=O)c1c(N)n(Cc2ccc(OC)cc2)c2nc3ccccc3nc12,.,.,.,.,.,60.6
CN1CCN(c2cccc3c2C(=O)c2ccccc2C3=O)CC1,54.6,.,.,.,.,63.6
COC(=O)C1=C(c2ccc(OC)c(OC)c2)C[C@@H]2CC[C@H]1N2C(=O)NCc1cc(C)oc1C(F)(F)F,.,.,.,.,.,.
CN1C[C@@H]2C[C@@H](c3cccn3-c3ccccn3)N3CCC[C@@]23C1=O,.,.,.,.,.,.
O=C(c1ccc(Cl)cc1)C12CN3CN(CN(C3)C1)C2,62.5,.,.,.,.,/
CCCOC(=O)c1ccc(-[n+]2c(-c3ccccc3)cc(-c3ccccc3)cc2-c2ccccc2)cc1,62,.,.,.,.,.
Cc1cc(C)cc(N2C(=O)NC(=O)/C(=C/c3cccn3-c3ccc(Cl)cc3)C2=O)c1,103.7,42.8,99.2,60.8,.,69.2
CC12CC1(C)C(=O)N(c1cc(Cl)cc(Cl)c1)C2=O (stereo unspecified),.,.,.,.,.,.
Cc1cc(OC(C)C(=O)NCc2ccncc2)c2c3c(c(=O)oc2c1)CCCC3 (stereo unspecified),.,.,.,.,.,.
SMILES,TWEAK Fn14 block,HIF-2a block,Peg3 prom inh,CF NFkB block,KKLEB tox,TROY signal inh
CC(O)C1C=CC=CC(=O)OC2CC3OC4C5OC5(C)C(O)CC4(COC(=O)C(O)C(C)CCO1)C2(C)C31CO1 (stereo unspecified),99,66,105,83,.,86
CC1CN1c1cc2c(c3c1ccn3C)C1CCC2C1 (stereo unspecified),.,.,.,.,.,.
O=C(NCC1=C(c2ccc3ccccc3c2)C[C@@H]2CC[C@H]1N2Cc1ccco1)c1cccnc1,.,.,.,.,.,.
O=C1NCCCCC1(Cl)Cl,.,.,.,.,.,.
CN1C[C@H](CO)C[C@@H]2c3cccc4[nH]cc(c34)C[C@H]21,.,.,.,.,.,.
COC(=O)C1=C(c2ccc3ccccc3c2)C[C@@H]2CC[C@H]1N2C(=O)NCc1ccco1,.,.,.,.,.,.
COc1cc(/C=C/c2nc3ccccc3c(=O)n2-c2ccc(O)cc2)ccc1O,54.2,.,.,.,.,.
Cc1ccc(N2C(=O)NC(=O)/C(=C\C=C\c3ccco3)C2=O)cc1C,.,75.5,75.9,79.7,.,.
NC(=O)c1cn(C2OC(CO)C(O)C2O)c2ncnc(N)c12 (stereo unspecified),89.1,67.2,93.2,89.4,-83.0,.
Nc1ccc(-c2ccccc2)cc1,.,.,.,.,.,.
CN1CCN(c2ccc([N+](=O)[O-])c3no[n+]([O-])c23)CC1,104.3,61.2,102.5,59.0,-55.5,.
CCC(=Nc1ccc2c(c1)CCC2)c1c(O)n(-c2ccc(OC)cc2)c(=O)[nH]c1=O,.,.,.,.,.,.
CN1C(=O)C2C[C@@]3(Br)c4ccccc4N(OOSc4ccccc4)[C@H]3N2C(=O)[C@@H]1Cc1ccccc1 (stereo partly specified),.,.,.,.,.,.
COc1ccc(-n2nnnc2C(c2cc3ccccc3o2)N2CCC(n3c(=O)[nH]c4ccccc43)CC2)cc1 (stereo unspecified),103.1,.,91.6,.,.,68.4
CC(C)=CCc1c(O)cc2c(c1O)C(=O)CC(c1ccc(O)cc1)O2 (stereo unspecified),.,.,.,.,.,51.9
CN(C)c1ccc(C=C2C(=O)NC(=O)NC2=O)cc1,.,.,.,.,.,.
CNCC(O)c1cccc(OC(=O)c2ccccc2C)c1 (stereo unspecified),.,.,.,.,.,.
CC1=C(C)CC2(CC1)C(=O)NC(=O)NC2=O,.,.,61,.,.,.
C[C@H]1CCC[C@H](O)CCCCCc2cc(O)cc(O)c2C(=O)O1,.,.,.,.,.,.
COCCCn1c(-c2ccc(OC)cc2)cc(C(=O)NC2CCCCCCC2)c1C,64,.,.,.,.,.
CN(C)C1C(=O)C(C(N)=O)=C(O)C2(O)C(=O)C3=C(O)c4c(O)cccc4C(C)(O)C3C(O)C12 (stereo unspecified),.,.,.,.,.,.
COc1ccc(-n2c(/C=C/c3ccc(O)c(O)c3)nc3ccccc3c2=O)cc1,.,.,55.0,.,.,.
COC1C(O)C(C)OC(OC2CCC3(C)C(CCC4C3C(O)CC3(C)C(C5=CC(=O)OC5)CCC43O)C2)C1O (stereo unspecified),85.6,73.9,100.4,85.9,.,54.8
Clc1ccc2c(c1)C(OC1CN3CCC1CC3)c1ccccc1CS2 (stereo unspecified),.,.,97,.,.,.
C[C@@H]([C@@H](O)c1ccccc1)N(C)C(=O)Cc1ccccc1,.,.,.,.,.,.
